Experimental data taken from PubChem BioAssay (NCATS).
Inconclusive results are not listed. Activity calls are given as the source filed them. Calls follow the shape of the dose curve; as a rule, active = well fitted cell-killing curve with a large enough effect; inconclusive = small, poorly fitted or top-dose-only effect, or effect the other way; inactive = no such curve, though single readings can be large or run the other way.

Assay: Quantitative High-Throughput drug screen in 47 multiple myeloma cell lines against the NCATS MIPE library collection: INA6_PLB cell viability assay (AID 1918965; also: nearly all actives have a fitted effect of over 55% in size)
Settings: INA6 myeloma viability, CellTiter-Glo ATP luminescence, 48 h; series mostly up to 45.8 µM
From the text: PI: Beverly A. Mock Ph.D.
Laboratory of Cancer Biology and Genetics,
Center for Cancer Research, National Cancer Institute,
National Institute of Health, Bethesda, Maryland
Drug resistance and disease progression are common in multiple myeloma (MM) patients, underscoring the need for new therapeutic combinations. […] We hypothesized that effective combinations would reduce MYC expression and enhance p16 activity. […] These preclinical data identify potentially useful drug combinations for evaluation in drug-resistant MM and reveal potential mechanisms of combined drug sensitivity.
Described herein is the primary MIPE qHTS used to cherrypick compounds. Validated compounds were then further tested for potential synergistic activiy.
[1] Peat TJ, Gaikwad SM, Dubois W, Gyabaah-Kessie N, Zhang S, Gorjifard S, Phyo Z, Andres M, Hughitt VK, Simpson RM, Miller MA, Girvin AT, Taylor A, Williams D, D'Antonio N, Zhang Y, Rajagopalan A, Flietner E, Wilson K, Zhang X, Shinn P, Klumpp-Thomas C, McKnight C, Itkin Z, Chen L, Kazandijian D, Zhang J, Michalowski AM, Simmons JK, Keats J, Thomas CJ, Mock BA. Drug combinations identified by high-throughput screening promote cell cycle transition and upregulate Smad pathways in myeloma. Cancer Lett. 2023 Aug 1;568:216284. doi: 10.1016/j.canlet.2023.216284. Epub 2023 Jun 24. PMID: 37356470; PMCID: PMC10408729.
SEQUENCE No. (e.g., 1, 2, 3, etc.); […] (e.g., Cells, Incubation, Reagent, etc.); VALUE and DESCRIPTION.
1; Cells; 5 uL; white, solid bottom 1536-well Greiner assay plate.
2; Compounds; 23 nL; Kalypsis pin tool (Wako USA) equipped with a 1536-well pin head to transfer to the assay plates.
3; Incubation; 48 hours; 37C incubation.
4; Reagent;5uL; CellTiter Glo (Promega).
5; Detector; 425V; Luminescence; Viewlux PerkinElmer.
NOTES (numbers refer to Sequence numbers above)
1. The cell-based screening methods employed in this study were like those previously published. Briefly, the corresponding myeloma cell lines were screened in 1,536-well plates with 500 cells, 5-uL per well for inhibition of cell viability (assessed by measuring ATP levels with CellTiterGlo).
2. NCATS MIPE 4.0 library of approved and investigational drugs were added using the Kalypsis pin tool. Wells treated with DMSO only for 100% viability and media only wells for 0% viability were used as controls.
3. The assay plates were covered and incubated for 48 hours in a 37C, 5% CO2 incubator with controlled humidity.
4. After 48 hours, CellTilter-GloTM luminescent substrate mix (Promega) reagent was added to the assay plate and plates we incubated for 5 min at room temperature.
5. Signal was measured as median relative luminescence units on a ViewLux (PerkinElmer) multiplate reader.
[1] Heske CM, Davis MI, Baumgart JT, Wilson K, Gormally MV, Chen L, Zhang X, Ceribelli M, Duveau DY, Guha R, Ferrer M, Arnaldez FI, Ji J, Tran HL, Zhang Y, Mendoza A, Helman LJ, Thomas CJ. Matrix Screen Identifies Synergistic Combination of PARP Inhibitors and Nicotinamide Phosphoribosyltransferase (NAMPT) Inhibitors in Ewing Sarcoma. Clin Cancer Res. 2017 Dec 1;23(23):7301-7311. doi: 10.1158/1078-0432.CCR-17-1121. Epub 2017 Sep 12. PMID: 28899971; PMCID: PMC6636827.
Potency is read from the fitted curve at half-maximal effect.

Question: Which Potency does the source give for `Cn1c(=O)c2c(ncn2CC(O)CO)n(C)c1=O` (stereo not given) here?
Answer: inactive

Question: For `N=C(N)c1ccc(OCCCCCOc2ccc(C(=N)N)cc2)cc1`, which Potency is on record?
Answer: 3.72 µM (active)

Question: For `O=C(O)c1cc(=O)[nH]c(=O)[nH]1`, which Potency is on record?
Answer: inactive

Question: Which Potency does the source give for `Nc1ccc(S(=O)(=O)Nc2ccccn2)cc1` here?
Answer: inactive

Question: Which Potency does the source give for `Cc1ncc([N+](=O)[O-])n1CCO` here?
Answer: inactive

Question: Which Potency does the source give for `CCCc1nc(C)c2c(=O)[nH]c(-c3cc(S(=O)(=O)N4CCN(CC)CC4)ccc3OCC)nn12` here?
Answer: 4.18 µM (active)

Question: With `CN1CCCC(n2nc(Cc3ccc(Cl)cc3)c3ccccc3c2=O)CC1` (stereo not given) as the compound, how does the Potency read?
Answer: 1.32 µM (active)

Question: With `CCCc1cc(C(N)=S)ccn1` as the compound, how does the Potency read?
Answer: inactive

Question: Which Potency does the source give for `C[C@]12C=CC(=O)C=C1CC[C@@H]1[C@@H]2C(=O)C[C@@]2(C)[C@H]1CC[C@]2(O)C(=O)CO` here?
Answer: inactive

Question: Which Potency does the source give for `O[C@@H](CNC[C@H](O)[C@H]1CCc2cc(F)ccc2O1)[C@@H]1CCc2cc(F)ccc2O1` here?
Answer: 20.9 µM (active)

Question: With `CC1=NN(c2ccccc2)C(=O)C1` as the compound, how does the Potency read?
Answer: 13.2 µM (active)

Question: For `CC(N)C12CC3CC(CC(C3)C1)C2` (stereo not given), which Potency is on record?
Answer: inactive

Question: With `CC(C)(C)NC(=O)[C@H]1CC[C@H]2[C@@H]3CC[C@H]4NC(=O)C=C[C@]4(C)[C@H]3CC[C@]12C` as the compound, how does the Potency read?
Answer: 0.833 µM (active)

Question: With `CC(C(=O)O)c1ccc2c(c1)CC(=O)c1ccccc1S2` (stereo not given) as the compound, how does the Potency read?
Answer: inactive

Question: With `CCCOc1ccc(C(=O)OCCN(CC)CC)cc1N` as the compound, how does the Potency read?
Answer: inactive

Question: Which Potency does the source give for `CCOC(=O)c1ccc(C#Cc2ccc3c(c2)C(C)(C)CCS3)nc1` here?
Answer: inactive

Question: With `Nc1nc(=S)c2[nH]cnc2[nH]1` as the compound, how does the Potency read?
Answer: 0.469 µM (active)

Question: With `C1CCC(C(CC2CCCCN2)C2CCCCC2)CC1` (stereo not given) as the compound, how does the Potency read?
Answer: 9.35 µM (active)

Question: Which Potency does the source give for `CCCCCCNC(=O)n1cc(F)c(=O)[nH]c1=O` here?
Answer: 11.8 µM (active)

Question: With `CNC(=O)c1cc(Oc2ccc(NC(=O)Nc3ccc(Cl)c(C(F)(F)F)c3)cc2)ccn1` as the compound, how does the Potency read?
Answer: 13.2 µM (active)

Question: With `CC(C)(Sc1cc(C(C)(C)C)c(O)c(C(C)(C)C)c1)Sc1cc(C(C)(C)C)c(O)c(C(C)(C)C)c1` as the compound, how does the Potency read?
Answer: 4.69 µM (active)

Question: For `COc1ncnc(NS(=O)(=O)c2ccc(N)cc2)c1OC`, which Potency is on record?
Answer: inactive

Question: With `CCn1cc(C(=O)O)c(=O)c2cc(F)c(N3CCNCC3)cc21` as the compound, how does the Potency read?
Answer: inactive

Question: For `NC(=O)c1ccc2[nH]ccc2c1`, which Potency is on record?
Answer: inactive

Question: For `CCOC(=O)c1ccc(OC(=O)CCCCCN=C(N)N)cc1`, which Potency is on record?
Answer: inactive

Question: Which Potency does the source give for `CCOC(=O)[C@H](CCc1ccccc1)N[C@H]1CCc2ccccc2N(CC(=O)O)C1=O` here?
Answer: 14.8 µM (active)

Question: For `Oc1c(Cl)cc(Cl)c2cccnc12`, which Potency is on record?
Answer: 16.6 µM (active)

Question: With `Cc1cccc(N(C)C(=S)Oc2ccc3ccccc3c2)c1` as the compound, how does the Potency read?
Answer: inactive

Question: With `COc1ccc2cc3[n+](cc2c1OC)CCc1cc2c(cc1-3)OCO2` as the compound, how does the Potency read?
Answer: 6.62 µM (active)

Question: Which Potency does the source give for `CC(C)C[C@H](NC(=O)[C@H](CCc1ccccc1)NC(=O)CN1CCOCC1)C(=O)N[C@@H](Cc1ccccc1)C(=O)N[C@@H](CC(C)C)C(=O)[C@@]1(C)CO1` here?
Answer: 0.001 µM (active)

Question: Which Potency does the source give for `CC(C)(C)C(=O)OCOP(=O)(COCCn1cnc2c(N)ncnc21)OCOC(=O)C(C)(C)C` here?
Answer: 0.743 µM (active)

Question: Which Potency does the source give for `CC[C@H](C)C(=O)O[C@H]1C[C@@H](C)C=C2C=C[C@H](C)[C@H](CC[C@@H]3C[C@@H](O)CC(=O)O3)[C@H]21` here?
Answer: 18.7 µM (active)

Question: Which Potency does the source give for `COC(=O)Nc1nc2ccc(Sc3ccccc3)cc2[nH]1` here?
Answer: 0.743 µM (active)

Question: For `CCc1c2c(nc3ccc(OC(=O)N4CCC(N5CCCCC5)CC4)cc13)-c1cc3c(c(=O)n1C2)COC(=O)[C@]3(O)CC`, which Potency is on record?
Answer: 0.469 µM (active)

Question: For `CCCN[C@H]1CCc2nc(N)sc2C1`, which Potency is on record?
Answer: inactive

Question: With `COc1ccc2c(c1)c(CC(=O)OCC(=O)O)c(C)n2C(=O)c1ccc(Cl)cc1` as the compound, how does the Potency read?
Answer: inactive

Question: Which Potency does the source give for `COC(=O)Nc1nc2ccc(C(=O)c3ccccc3)cc2[nH]1` here?
Answer: 1.18 µM (active)

Question: With `C[C@@H]1C[C@H]2[C@@H]3CCC4=CC(=O)C=C[C@]4(C)[C@@]3(Cl)[C@@H](O)C[C@]2(C)[C@@]1(OC(=O)c1ccco1)C(=O)CCl` as the compound, how does the Potency read?
Answer: 2.96 µM (active)

Question: With `CCN(C)C(=O)Oc1cccc([C@H](C)N(C)C)c1` as the compound, how does the Potency read?
Answer: inactive

Question: With `Cc1ccc(S(=O)(=O)N[C@@H](Cc2ccccc2)C(=O)CCl)cc1` as the compound, how does the Potency read?
Answer: 5.9 µM (active)
